Measured values taken from PubChem BioAssay (NCI).
The panel holds about 83,000 compounds, 20% with a hit somewhere; the sample as a whole holds those more often.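 Growth was measured after 48 h exposure to one concentration of compound in 96-well plates. Values under 10 count as active.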 Unmarked numbers belong to inactive results. Calls of active or inactive are those of the source.

How the values were obtained:
Assay in all cases: NCI-60 one-dose screen, 48 h (100 = growth as untreated, 0 = no growth, -100 = all killed)
Details in all cases: 10 µM unless noted
[1] = test system: NCI-H23 lung
[2] = test system: NCI-H322M lung
[3] = test system: HOP-62 NSCLC
[4] = test system: NCI-H460 lung
[5] = test system: HOP-92 NSCLC
[6] = test system: A549/ATCC NSCLC
[7] = test system: 786-0 renal
[8] = test system: COLO 205 colon
[9] = test system: DU-145 prostate
[10] = test system: K-562 leukemia
[11] = test system: MALME-3M melanoma
[12] = test system: MDA-MB-231 breast
[13] = test system: RXF 393 renal
[14] = test system: SF-268 CNS
[15] = test system: SF-295 CNS
[16] = test system: SF-539 CNS
[17] = test system: UACC-257 melanoma
[18] = test system: M14 melanoma

## COc1cc2cc(Oc3ccc(NC(=O)Nc4cccc(C(F)(F)F)c4)cc3)c(C)nc2cc1OCCN1CCCCC1
[1]
  growth: -75.4% (active)
[2]
  growth: -14.5% (active)
[3]
  growth: -68.8% (active)
[4]
  growth: -84.2% (active)
[5]
  growth: 23.4%
[6]
  growth: -56.2% (active)
[7]
  growth: -83.7% (active)
[8]
  growth: -74.9% (active)
[9]
  growth: -94.1% (active)
[10]
  growth: -49.7% (active)
[11]
  growth: -88.5% (active)
[12]
  growth: -86.8% (active)
[13]
  growth: -70.6% (active)
[14]
  growth: -78.4% (active)
[15]
  growth: -57.4% (active)
[16]
  growth: -92.4% (active)
[17]
  growth: -68.9% (active)
[18]
  growth: -64.1% (active)

## O=c1nc(NO)[nH]c(=O)n1Cc1ccccc1
[1]
  growth: 105%
[2]
  growth: 120%
[3]
  growth: 110%
[4]
  growth: 109%
[5]
  growth: -3.57% (active)
[6]
  growth: 111%
[7]
  growth: 101%
[8]
  growth: 128%
[9]
  growth: 115%
[10]
  growth: 108%
[11]
  growth: 100%
[12]
  growth: 123%
[13]
  growth: 94.8%
[14]
  growth: 106%
[15]
  growth: 93.7%
[16]
  growth: 98.7%
[18]
  growth: 106%

## CC[Si](CC)(CC)OC1[C@@H](O[Si](CC)(CC)CC)[C@@H](CNC(=O)NC)O[C@H]1n1cnc2c(NC(=O)Nc3ccccc3)ncnc21 (stereo partly specified)
[1]
  growth: 51.9%
[2]
  growth: 96.3%
[3]
  growth: 95.9%
[4]
  growth: 24.8%
[5]
  growth: 67.2%
[6]
  growth: 68.5%
[7]
  growth: 89.6%
[8]
  growth: 99.1%
[9]
  growth: 89.3%
[10]
  growth: 15.9%
[11]
  growth: 63.2%
[12]
  growth: 97.4%
[13]
  growth: 116%
[14]
  growth: 67.5%
[15]
  growth: 59%
[16]
  growth: 99%
[18]
  growth: 99.9%

## O=c1c2c(=NCCN3CCCC3)cc3c(=O)n(CCCN4CCOCC4)c(=O)c4c(-c5ccc(CN6CCCC6)cc5)cc(c(O)n1CCCN1CCOCC1)c2c4-3
[1]
  growth: -70.9% (active)
[2]
  growth: -29.6% (active)
[3]
  growth: -21.3% (active)
[4]
  growth: -62.9% (active)
[5]
  growth: -16.4% (active)
[6]
  growth: -16.2% (active)
[7]
  growth: -42% (active)
[8]
  growth: -60.4% (active)
[9]
  growth: -26.7% (active)
[10]
  growth: -21.1% (active)
[11]
  growth: -70.1% (active)
[12]
  growth: -46.6% (active)
[13]
  growth: -79.4% (active)
[14]
  growth: -33.1% (active)
[15]
  growth: -12.5% (active)
[16]
  growth: -78.8% (active)
[17]
  growth: -27.1% (active)
[18]
  growth: -78.7% (active)

## COc1cc2cc(Oc3ccc(NC(=O)Nc4ccc(Cl)c(C(F)(F)F)c4)cc3)c(C)nc2cc1OCCN1CCCCC1
[1]
  growth: -80.4% (active)
[2]
  growth: 8.09% (active)
[3]
  growth: 85.6%
[4]
  growth: -82% (active)
[5]
  growth: 37.4%
[6]
  growth: -54.4% (active)
[7]
  growth: -89.3% (active)
[8]
  growth: -81.4% (active)
[9]
  growth: -85.2% (active)
[10]
  growth: -48.1% (active)
[11]
  growth: -78.4% (active)
[12]
  growth: -87.2% (active)
[13]
  growth: 44.2%
[14]
  growth: 3.42% (active)
[15]
  growth: 57.5%
[16]
  growth: -89.8% (active)
[17]
  growth: -49.4% (active)
[18]
  growth: -67.4% (active)

## Cc1c(C)n(CC(O)CNC2CCCCC2C)c2ccccc12 (stereo unspecified)
[1]
  growth: -19.7% (active)
[2]
  growth: 31.7%
[3]
  growth: -71.3% (active)
[4]
  growth: 11.2%
[5]
  growth: -60% (active)
[6]
  growth: -31.4% (active)
[7]
  growth: -84.7% (active)
[8]
  growth: -84.7% (active)
[9]
  growth: -67.2% (active)
[10]
  growth: 4.09% (active)
[11]
  growth: -64.1% (active)
[12]
  growth: -9.38% (active)
[13]
  growth: -90.2% (active)
[14]
  growth: -42.5% (active)
[15]
  growth: -45.7% (active)
[16]
  growth: -87.3% (active)
[17]
  growth: -75.8% (active)
[18]
  growth: -59.4% (active)

## O=C1c2ccccc2-c2nnc(-c3ccc(Br)cc3)cc21
[1]
  growth: 47%
[2]
  growth: 86.8%
[3]
  growth: 56.3%
[4]
  growth: 81.6%
[5]
  growth: 78.6%
[6]
  growth: 1.3% (active)
[7]
  growth: 82.3%
[8]
  growth: 99.7%
[9]
  growth: 55.8%
[10]
  growth: 16.5%
[11]
  growth: -3.82% (active)
[12]
  growth: 14.1%
[13]
  growth: 33.7%
[14]
  growth: 59.3%
[15]
  growth: 13.6%
[16]
  growth: 56.7%
[17]
  growth: 52.6%
[18]
  growth: 37.2%

## CCN(CC)c1ccc(/C=C(\C#N)c2cc3ccccc3[nH]2)cc1
[1]
  growth: 79.2%
[2]
  growth: 88.7%
[3]
  growth: 77.7%
[4]
  growth: 24.4%
[5]
  growth: 97%
[6]
  growth: 39.4%
[7]
  growth: 80%
[8]
  growth: 45.3%
[9]
  growth: 74.1%
[10]
  growth: 14.2%
[11]
  growth: 71.7%
[12]
  growth: 48.6%
[13]
  growth: 94%
[14]
  growth: 71.8%
[15]
  growth: 46.9%
[16]
  growth: 58.3%
[17]
  growth: 81.5%
[18]
  growth: 29.6%

## N#C/C(=C\c1ccc[nH]1)c1cc2ccccc2[nH]1
[1]
  growth: 39.1%
[2]
  growth: 87.5%
[3]
  growth: 85.1%
[4]
  growth: 71.1%
[5]
  growth: 76.9%
[6]
  growth: 54.2%
[7]
  growth: 93.4%
[8]
  growth: 88.6%
[9]
  growth: 80%
[10]
  growth: 42.5%
[11]
  growth: 88%
[12]
  growth: 59.7%
[13]
  growth: 92.5%
[14]
  growth: 78.1%
[15]
  growth: 53.7%
[16]
  growth: 79.7%
[17]
  growth: 69.9%
[18]
  growth: 80.3%

## COc1ccc(-n2c(SCc3cc(OC)c(OC)c(OC)c3)nc3ccc(C)cc3c2=O)c(OC)c1
[1]
  growth: 17.8%
[2]
  growth: 28%
[3]
  growth: 47.4%
[4]
  growth: 4.59% (active)
[5]
  growth: 22.7%
[6]
  growth: 19%
[7]
  growth: 29.6%
[8]
  growth: -4.21% (active)
[9]
  growth: 4.58% (active)
[10]
  growth: 14.4%
[11]
  growth: 25.5%
[12]
  growth: 44.8%
[13]
  growth: 19.6%
[14]
  growth: 44.1%
[15]
  growth: 6.35% (active)
[16]
  growth: 20%
[18]
  growth: 11.2%

## Cc1ccccc1-n1nnc(C(=O)Nc2ccc(-c3ccccc3)cn2)c1C
[1]
  growth: 38.1% [50 µM]
[2]
  growth: 81.3% [50 µM]
[3]
  growth: 93.7% [50 µM]
[4]
  growth: 61.9% [50 µM]
[5]
  growth: 74.3% [50 µM]
[6]
  growth: 29.8% [50 µM]
[7]
  growth: 62.1% [50 µM]
[8]
  growth: 40.2% [50 µM]
[9]
  growth: 54.3% [50 µM]
[10]
  growth: 26.5% [50 µM]
[11]
  growth: 39.6% [50 µM]
[12]
  growth: 63.1% [50 µM]
[13]
  growth: 74.7% [50 µM]
[14]
  growth: 68.7% [50 µM]
[15]
  growth: 38.9% [50 µM]
[16]
  growth: 72.3% [50 µM]
[17]
  growth: 25.5% [50 µM]
[18]
  growth: 41.8% [50 µM]

## O=c1[nH]c(=O)n(Cc2ccc(F)cc2)cc1F
[1]
  growth: 105% [50 µM]
[2]
  growth: 107% [50 µM]
[3]
  growth: 109% [50 µM]
[4]
  growth: 108% [50 µM]
[5]
  growth: 108% [50 µM]
[6]
  growth: 96% [50 µM]
[7]
  growth: 105% [50 µM]
[8]
  growth: 115% [50 µM]
[9]
  growth: 110% [50 µM]
[10]
  growth: 86.7% [50 µM]
[11]
  growth: 101% [50 µM]
[12]
  growth: 101% [50 µM]
[13]
  growth: 111% [50 µM]
[14]
  growth: 99.1% [50 µM]
[15]
  growth: 101% [50 µM]
[16]
  growth: 100% [50 µM]
[17]
  growth: 83.9% [50 µM]
[18]
  growth: 109% [50 µM]

## CC(=O)Nc1ccccc1-c1n[nH]c(=O)[nH]c1=O
[1]
  growth: 102%
[2]
  growth: 105%
[3]
  growth: 97.6%
[4]
  growth: 104%
[5]
  growth: -10.8% (active)
[6]
  growth: 116%
[7]
  growth: 98.4%
[8]
  growth: 115%
[9]
  growth: 107%
[10]
  growth: 107%
[11]
  growth: 89.6%
[12]
  growth: 104%
[13]
  growth: 96.6%
[14]
  growth: 105%
[15]
  growth: 98.1%
[16]
  growth: 91.3%
[18]
  growth: 92%

## O=C1CC(c2ccsc2)c2snc(-c3ccc(Cl)cc3)c2N1 (stereo unspecified)
[1]
  growth: 35.9%
[2]
  growth: 55.7%
[3]
  growth: 37.2%
[4]
  growth: 10.6%
[5]
  growth: 51.1%
[6]
  growth: 35.1%
[7]
  growth: 39.6%
[8]
  growth: -42.8% (active)
[9]
  growth: 19.4%
[10]
  growth: 16.4%
[11]
  growth: 37.7%
[12]
  growth: 90%
[13]
  growth: 25.4%
[14]
  growth: 56.1%
[15]
  growth: 17.1%
[16]
  growth: 32.4%
[17]
  growth: 50%
[18]
  growth: 13.9%

## COc1ccc(S(=O)(=O)ON=C2C=C(C)C(=O)C(C)=C2)cc1
[1]
  growth: 98.2%
[2]
  growth: 103%
[3]
  growth: 106%
[4]
  growth: 106%
[5]
  growth: 59.4%
[6]
  growth: 105%
[7]
  growth: 93.1%
[8]
  growth: 89.2%
[9]
  growth: 101%
[10]
  growth: 48.7%
[11]
  growth: 102%
[12]
  growth: 62.5%
[13]
  growth: 81.6%
[14]
  growth: 92.6%
[15]
  growth: 93%
[16]
  growth: 94%
[17]
  growth: 98.6%
[18]
  growth: 99.9%

## COc1ccc(-c2cc(=O)oc3c4c(ccc23)OCN(Cc2ccc(F)cc2)C4)cc1
[1]
  growth: 41.2%
[2]
  growth: 75.9%
[3]
  growth: 80%
[4]
  growth: 61.8%
[5]
  growth: 47.8%
[6]
  growth: 69.6%
[7]
  growth: 65.7%
[8]
  growth: 64.2%
[9]
  growth: 73.4%
[10]
  growth: 24.3%
[11]
  growth: 77.1%
[12]
  growth: 58.9%
[13]
  growth: 57%
[14]
  growth: 82%
[15]
  growth: 27.3%
[16]
  growth: 74.7%
[17]
  growth: 39.6%
[18]
  growth: 54.6%

## COc1ccccc1-n1c(SCc2cc(OC)c(OC)c(OC)c2)nc2ccc(Cl)cc2c1=O
[1]
  growth: 36.1%
[2]
  growth: 55.1%
[3]
  growth: 51.8%
[4]
  growth: 10.8%
[5]
  growth: 42.9%
[6]
  growth: 31.1%
[7]
  growth: 51.1%
[8]
  growth: 28%
[9]
  growth: 30.1%
[10]
  growth: 12.7%
[11]
  growth: 33%
[12]
  growth: 55.7%
[13]
  growth: 61.5%
[14]
  growth: 41.6%
[15]
  growth: 31.9%
[16]
  growth: 64.6%
[18]
  growth: 15.9%
